From the OligoGym collection

Each sequence was assayed against KLF9 (assay: pooled miR-30 sensor sort-seq; sequence = guide strand). Conditions: shRNA.
Further: reference of the scale not given here.

Row | Sequence | sensor-assay potency score (higher = more potent)
1 | TTAAACAGTTGTAAAGATCAGT | -0.0225
2 | TTGCAAAACACTACCCTCCTTC | -0.0123
3 | TTAGTGTTCAATGAACTCTAGT | -0.32
4 | TTAATCTCAAAAGTTAACGTGA | 0.201
5 | TTTAGATGACAGATCATGCTGG | 0.459
6 | TAAACAAAAATTACTATCCTGC | 0.0439
7 | TATCTTGATATAGTAAATCTAA | -0.625
8 | TTTCTCGTGAGAAAACACTTTC | -0.637
9 | TTAAACACCTGCAATAGTCTTT | 0.257
10 | TCTACATAACTCTTGCACCTGA | -0.302
11 | TTCTTTCTTTTTAAACACCTGC | -0.453
12 | TAGTAGTCCTATTTGAACCATA | -0.845
13 | TTACAAGTTAGCAAGTTGCTAG | -0.0943
14 | TACAGTGTTACAGATCATCTGA | 0.728
15 | TTGTCTTTCACTGACTTTGCTT | -0.214
16 | TTCTGTAATTGTAACTACCAAA | -0.904
17 | TTCACCTGTATGCACTCTGTAA | -0.85
18 | TTCAGGTCCAACAAGCTCTTGG | -0.253
19 | TTCTGTACTTAGTGTAACCTTT | -0.287
20 | TAACTTATTCATCCTCTGCATT | -0.919
21 | TTGATCTTAGGCTACAATGTGC | -0.659
22 | TTTATATCCATCTAAGTGCTTG | -0.361
23 | TTCGATCGCTTGATCATGCTGG | 0.623

These sequences were tested against KLHL20 in the same assay as above. Conditions: shRNA.

Row | Sequence | sensor-assay potency score (higher = more potent)
24 | TTGTTTGTATAAAAGAACCAAG | -1.24
25 | TTCTTCATCACTTTTGATGAGG | -0.804
26 | TAATTGAGGACGTCTTTCCTGA | 0.0524
27 | TTGAAAATTATTGTGCATCTTG | -0.295
28 | TCTCCTGTAAACATAGCTCGGA | -0.114
29 | TATGTTGGGTGAACTTGTCTGC | 0.299
30 | TACAGCATAGATCATGTCCTGA | 0.298
31 | TACATTTTGCATACCTACCTTT | -0.113
32 | TTTGTCTATGAATACAATGAGG | -1.57
33 | TCATCTACCAAGTCTCTGCATT | -0.755
34 | TTGTTCTTCACTGCGAACGTTT | -0.688
35 | TTGAACACTTGTTCTTCACTGC | 0.569

These sequences were tested against KLHL24 in the same assay as above. Conditions: shRNA.

Row | Sequence | sensor-assay potency score (higher = more potent)
36 | TATCAGAACAAGTATTATCATC | -1.27
37 | ATAACATCTGTGAATAAGCGGC | -0.459
38 | TTACAGGATCGTAGCACTCAGT | -1.07
39 | TGGATCATAAGATTGAACCTTA | 0.374
40 | TTTACCATTACACACAGACATA | -1.69
